Out of some 1,900 compounds screened, about 1,000 (53%) were called active. The set was probably picked from earlier hits. A selection follows. Values without a mark were called inactive.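 Rule for the calls: active = mean PP1 inhibition above a set limit taken from the earlier primary screen (cut at about 15% in these data); inactive = the rest.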

In this test the target is Serine/threonine-protein phosphatase PP1-alpha catalytic subunit (Homo sapiens) (UniProt P62136). Nature of the test: inhibition of human PP1-alpha enzyme activity – biochemical, fluorescence, OMFP substrate, triplicate, confirmation (AID 2358). Particulars: purified PP1alpha, at 6.7 µM, active compounds read high.
Sequence of Serine/threonine-protein phosphatase PP1-alpha catalytic subunit (Homo sapiens) (P62136 whole entry, looked up): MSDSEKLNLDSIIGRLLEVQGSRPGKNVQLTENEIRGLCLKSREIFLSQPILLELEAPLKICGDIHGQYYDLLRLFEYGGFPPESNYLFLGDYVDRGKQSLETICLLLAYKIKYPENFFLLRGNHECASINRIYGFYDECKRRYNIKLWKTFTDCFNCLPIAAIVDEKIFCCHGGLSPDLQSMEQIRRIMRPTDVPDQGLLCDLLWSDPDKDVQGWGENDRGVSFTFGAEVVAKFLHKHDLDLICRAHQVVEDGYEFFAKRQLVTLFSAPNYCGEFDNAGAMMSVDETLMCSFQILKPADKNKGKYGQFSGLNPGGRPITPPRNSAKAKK
On to `c1ccc(-c2nccc(-c3ccc(-n4cnc5ccccc54)cc3)n2)nc1`, for which the inhibition (as a rule, the change of the read-out against control, counted positive when it falls) is 65.5% (active).
As to `O=C(/C=C/c1ccc(F)cc1)NC(=S)NNC(=O)c1cccnc1`, the inhibition was 14.7%.
Take `C/C(=N\c1nc2ccccc2n1C)c1cc(Cl)ccc1O`: the inhibition is -7.49%.
The same measure for `CC(C)(C)Nc1nc(-c2ccccn2)nc2ccccc12`: 7.11%; for `Cc1ccc(NS(=O)(=O)c2ccc(N/N=C/c3ccccc3OCC(=O)O)c([N+](=O)[O-])c2)c(C)c1`: 16% (active); for `C#CCOCCOCCOCCNc1nc(N2CCN(C(=O)CCCCCCCCCCNC(=O)[C@H]([C@@H](C)CC)n3cc(CCCCN=C(N)N)nn3)CC2)nc(N2CCN(C(=O)CCCCCCCCCCNC(=O)[C@H](CO)n3cc(CCCSC)nn3)CC2)n1`: 42.5% (active).
As for `CCNS(=O)(=O)c1ccc(NC(=O)Nc2cccc(C(F)(F)F)c2)cc1`, the figure is 4.33%.
The same measure for `Cc1ccc(Nc2nc(CSc3nnnn3-c3ccccc3)cc(=O)[nH]2)cc1`: 26% (active); for `O=C1C(=O)N(CC2COc3ccccc3O2)c2ccccc21` (stereo not given): 1.9%; for `Clc1ccc2c(c1)C1=C(C(c3ccncc3)O2)C(c2ccc(Br)cc2)n2ncnc2N1` (stereo not given): 18.4% (active).
For `Cc1ccc(-n2nc3ccc(NC(=O)/C=C/c4ccco4)cc3n2)cc1C`, the inhibition was 14.7%.
The same measure for `OCCCN1c2ccccc2Nc2nnc(-c3ccccc3)cc21`: 27.3% (active); for `CN(C(=O)CN(CCO)CC(=O)N(C)C(C)(C)Cc1ccccc1)C(C)(C)Cc1ccccc1`: -9.33%; for `Cc1cc(-c2csc(N)n2)c(C)n1-c1ccccc1`: 10.2%.
The same measure for `CCCc1ccc(OCC(=O)NNC(=S)NC(=O)c2ccco2)cc1`: 14.1%.
Consider `Oc1c(CN2CCN(c3ccc(F)cc3)CC2)cc(Cl)c2cccnc12`, for which the inhibition was 39.1% (active).
As to `C#CCOCCOCCOCCNc1nc(N2CCN(C(=O)CCCCCCCCCCNC(=O)Cn3cc(CCCCCN)nn3)CC2)nc(N2CCN(C(=O)CCCCCCCCCCNC(=O)[C@H](CO)n3cc(CCCSC)nn3)CC2)n1`, the inhibition was 50.9% (active).
As for `CN(C(=O)COC(=O)c1cc(-c2ccco2)nc2ccccc12)C1CCS(=O)(=O)C1` (stereo not given), the figure is 20.3% (active); as for `CC(=O)c1ccc(N2CCN(S(=O)(=O)c3ccc4c(c3)CC(=O)N4C)CC2)cc1`, 7.42%.
As for `N#Cc1c(-c2ccccc2)nc(SCc2cccc(C(F)(F)F)c2)[nH]c1=O`, the figure is 14.1%; as for `Oc1c(Cl)cc(Cl)c(Cl)c1Cc1c(O)c(Cl)cc(Cl)c1Cl`, 22.2% (active); as for `COC(=O)Cc1cc(=O)n(-c2nc3ccccc3s2)[nH]1`, 0.62%.
For `Nc1ccc2nc3c(=O)[nH]c(=S)[nH]c3nc2c1`, the inhibition was 34% (active).
Regarding `COc1ccccc1/C=N\Nc1cc(C)nc(-n2nc(C)cc2C)n1`, the inhibition was 44.3% (active).
In the case of `Cc1nc2c(C(=O)NCc3ccc4c(c3)OCO4)c[nH]n2c(=O)c1Cc1ccccc1F`, the inhibition is 32.2% (active).
In the case of `N=c1n(Cc2ccc(Cl)cc2)c2ccccc2n1CC(O)c1ccco1` (stereo not given), the inhibition was -2.68%.
Consider `Cc1ccc(S(=O)(=O)N2[C@@H](c3cccc(Cl)c3)C(C(=O)O)=CC[C@H]2c2ccc(Cl)c(Cl)c2)cc1`, for which the inhibition is 18.2% (active).
Consider `COc1ccc(-c2nn(-c3ccccc3)cc2/C=C\C(=O)Nc2ccc(C(=O)O)cc2)cc1`, for which the inhibition was 11%.
As for `Cc1ccccc1S(=O)(=O)N1[C@@H](c2cccc(Cl)c2)C(C(=O)O)=CC[C@H]1c1ccc(Cl)cc1`, the figure is 15.6% (active); as for `Oc1ccc(C2Nc3cccc4cccc(c34)N2)cc1`, 0.4%; as for `COc1cc(C2C(C(=O)c3ccc(C)o3)=C(O)C(=O)N2CCc2ccccc2)ccc1O` (stereo not given), 27.1% (active).
For the molecule `CC(C)OC(=O)c1cc(NC(=O)C2C3CCC(O3)C2C(=O)O)cc(C(=O)OC(C)C)c1` (stereo not given), the inhibition was 5%.
With `Cc1ccc(-c2cc(C(=O)N/N=C/C=C/c3ccco3)c3ccccc3n2)cc1C`, the inhibition is 9.2%.
Regarding `O=C(N=C1SC2CS(=O)(=O)CC2N1c1cc(Cl)ccc1Cl)C1CC1` (stereo not given), the inhibition was -1.43%.
In the case of `O=[N+]([O-])/C=C/c1ccc2c(ccn2Cc2ccccc2)c1`, the inhibition is 13.8%.
As to `O=C(Nc1nc(-c2ccco2)c(-c2ccco2)s1)c1ccco1`, the inhibition was 2.84%.
The same measure for `C#CCOCCOCCOCCNc1nc(N2CCN(C(=O)CCCCCCCCCCNC(=O)[C@H](CCCCN)n3cc(C)nn3)CC2)nc(N2CCN(C(=O)CCCCCCCCCCNC(=O)[C@H](CO)n3cc(CCCSC)nn3)CC2)n1`: 41.8% (active).
Regarding `CCCCCCCCCCOC(=O)Cn1c(COc2ccc(C)cc2)[n+](C)c2ccccc21`, the inhibition is 12.8%.
The same measure for `Cc1cc(N2C(=O)C(O)=C(C(=O)c3ccc(C)o3)C2c2ccc(OCc3ccccc3)cc2)no1` (stereo not given): 32.6% (active).
For the molecule `O=C(Nc1ccc(S(=O)(=O)Nc2nccs2)cc1)c1cc(-c2ccncc2)nc2ccccc12`, the inhibition was 12.1%.
The same measure for `COCCN(CCOC)S(=O)(=O)c1ccc(C(=O)Nc2nc3c(s2)CCc2ccccc2-3)cc1`: 34.5% (active); for `COCCCNC(=O)C1CC(=O)N(c2ccc(C)cc2)C1` (stereo not given): -1.39%.
Turning to `CCOc1ccc(/C=C/C(=O)OCC(=O)c2ccccc2OC)cc1OC`, the inhibition was 0.75%.
Regarding `Cc1nc(/N=C(\N)NC(=O)NC2CCCCC2)nc2ccccc12`, the inhibition was 26.9% (active).
As for `C=CCn1c(=S)[nH]c2scc(-c3ccco3)c2c1=O`, the figure is 7.08%; as for `Cc1ccc(Cn2nnc3c(=O)[nH]c(C4CCN(S(=O)(=O)/C=C/c5ccccc5)CC4)nc32)cc1`, 20.5% (active).
Turning to `O=C(Nc1cccc(-c2nc3ccccc3[nH]2)c1)c1ccc(C(=O)Nc2cccc(-c3nc4ccccc4[nH]3)c2)cc1`, the inhibition was 2.51%.
As for `Cc1cccc(OCC(O)Cn2c(=N)n(CCN3CCOCC3)c3ccccc32)c1` (stereo not given), the figure is -3.3%; as for `CCCCCCCCCCOC(=O)Cn1c(COc2cccc(OC)c2)[n+](C)c2ccccc21`, 8.62%; as for `OCCNc1nc(Nc2ccc(Cl)c(Cl)c2)nc2ccccc12`, -0.84%.
As for `CCOc1ccc(NC(=O)c2ccc(NC(=O)COC(=O)c3ccc(NC(=O)CC#N)cc3)cc2)cc1`, the figure is 47.8% (active).
As for `CC1CCCCN1S(=O)(=O)c1ccc(C(=O)Nc2nnc(-c3cccs3)o2)cc1` (stereo not given), the figure is 23.2% (active); as for `Cc1ccc(CSCC2Nc3ccc(C(=O)N4CCN(c5ccc(F)cc5)CC4)cc3NC2=O)cc1` (stereo not given), 22.6% (active); as for `Cc1ccc(NC(=O)COc2ccc(/C=C3/NC(=O)NC3=O)cc2)cc1`, 16.6% (active).
For `CCn1c(SCC(=O)Nc2cc(C)ccc2C)nnc1-c1cnccn1`, the inhibition was -2.85%.
As for `Cc1ccc(C)c(Cn2nnc3c(=O)[nH]c(C(=O)Nc4ccc(F)cc4)nc32)c1`, the figure is 20.8% (active); as for `COc1ccc(C2C(C(C)=O)=C(O)C(=O)N2CCc2c[nH]c3ccccc23)cc1` (stereo not given), 11.8%.
Regarding `O=C1C2N=NN(CC(=O)N3N=C(c4cccc5ccccc45)CC3c3ccccc3)C2C(=O)N1c1ccccc1` (stereo not given), the inhibition was 24.2% (active).
As for `O=C1c2cccc(OCC(=O)N3N=C(c4cccs4)CC3c3ccc(F)cc3)c2CCN1Cc1ccccc1` (stereo not given), the figure is 13.1%; as for `Cc1ccc2nc(N3C(=O)C(O)=C(C(=O)c4ccco4)C3c3cccc(O)c3)sc2c1` (stereo not given), 20.8% (active).
As for `CS(=O)(=O)c1ccc2c(c1)SC1=NC(=O)/C(=C/c3ccco3)C(=N)N12`, the figure is 7.76%; as for `Cc1cc(N/N=C\c2ccc(Br)cc2)nc(-n2nc(C)cc2C)n1`, 21.7% (active); as for `C=CCN(CC=C)S(=O)(=O)c1ccc(C(=O)Nc2nc3c(s2)CCc2ccccc2-3)cc1`, 27.9% (active).
In the case of `CCCOc1ccc(C2C(C(=O)c3ccc(C)o3)=C(O)C(=O)N2CCCn2ccnc2)cc1` (stereo not given), the inhibition was 37.2% (active).
The same measure for `O=C(CSc1nnc(C2CC2)n1Cc1ccccc1)Nc1cccnc1Cl`: -0.54%; for `Cc1ccc2cc(CCNC(=O)c3c(-c4ccccc4Cl)noc3C)c(=O)[nH]c2c1`: -1.41%; for `CCCCn1c(SCc2ncc(-c3ccccc3)o2)nc2cc(S(N)(=O)=O)ccc21`: 11%.
As for `Cc1ccc(-c2cc(C(=O)Nc3nn[nH]n3)c3ccccc3n2)c(C)c1`, the inhibition was 0.22%.
As for `NC(N)=N/N=C/c1ccc(OCc2ccc(Cl)cc2Cl)cc1`, the inhibition is 17.3% (active).
`Cc1ccc(OCC(=O)Nc2ccc(-c3nnc(-c4ccco4)o3)cc2)cc1`: the inhibition was 25.6% (active).
The same measure for `C=CCn1c(=NC(=O)c2ccc(S(=O)(=O)N3CCCC3)cc2)sc2cc(NC(C)=O)ccc21`: 23.1% (active); for `Cc1ccc(-c2nn(-c3ccccc3)cc2/C=C2\SC(=S)N(CCCCCC(=O)O)C2=O)o1`: 19.6% (active).
Turning to `C=C1c2c(Cl)ccc(O)c2C(O)=C2C(=O)[C@]3(O)C(O)=C(C(N)=O)C(=O)[C@@H](N(C)C)[C@@H]3[C@@H](O)C12` (stereo not given in full), the inhibition is 7.26%.
For the molecule `CSc1ccc(/C=N\NC(=O)COc2ccc(Cl)cc2Br)cc1`, the inhibition is -1.13%.
The same measure for `COc1ccc(NC(=O)C2C3CCC(O3)C2C(=O)O)cc1OC` (stereo not given): 18.6% (active).
As for `COc1cnc(-c2ccccn2)nc1Oc1ccc(C(C)(C)C)cc1`, the figure is 32.3% (active).
As for `C/C(CC(O)(/C=N/O)c1ccccc1)=N\O` (stereo not given), the figure is -3.06%.
As for `Cc1cc(Nc2ccccc2)n(C(=O)c2ccc(N)cc2)n1`, the inhibition was 2.75%.
As for `Clc1ccc(-n2nnnc2-c2cnc(-c3ccccn3)nc2-c2cccs2)cc1`, the figure is 64.5% (active); as for `O=[N+]([O-])c1ccccc1/C=N/n1c(COc2ccccc2)n[nH]c1=S`, -1.61%.
As for `CCC(=C/c1sc2ccc3ccccc3c2[n+]1C)/C=C1\Sc2ccc3ccccc3c2N1C`, the figure is 62.5% (active); as for `O=C(COC(=O)c1ccc(Oc2ccccc2)cc1)Nc1nnc(-c2ccccc2)o1`, 16.8% (active); as for `O=C(Nc1nnc(-c2ccccc2)o1)c1cc(-c2cccs2)nc2ccccc12`, 28.1% (active).
As for `O=C(N/N=C/c1cc([N+](=O)[O-])ccc1O)/C(=C\c1cccs1)NC(=O)c1ccccc1`, the figure is 30.9% (active).
Turning to `Cc1ccc(N2C(=O)C3N=NN(CC(=O)N4N=C(c5cccc6ccccc56)CC4c4ccccc4)C3C2=O)cc1` (stereo not given), the inhibition is 12.9%.
The same measure for `Oc1c(C(c2ccccn2)N2CCOCC2)ccc2cccnc12` (stereo not given): 69.3% (active); for `CN1CCN(CCCNC(=O)c2ccc(/C=C3\Oc4ccccc4N(Cc4ccc(Cl)cc4)C3=O)cc2)CC1`: 6.35%.
As for `COc1ccc(-c2nn(-c3ccccc3)cc2/C=C2/SC(=S)N(CCCC(=O)O)C2=O)c(C)c1`, the figure is 29.4% (active); as for `COc1cccc(/C=N/NC(=O)c2[nH]nc3c2CCc2ccccc2-3)c1O`, 36% (active); as for `COc1ccccc1NC(=O)CSc1nc2sc3c(c2c(=O)n1-c1ccccc1)CCN(C)C3`, 10.6%.

The values above are taken from PubChem BioAssay AID2358 (The Scripps Research Institute Molecular Screening Center, 2010).
